From ChEMBL document CHEMBL2218924, “A broad activity screen in support of a chemogenomic map for kinase signalling research and drug discovery” (Biochem J, 2013)

How the values were obtained:
[1] = target: ALK tyrosine kinase receptor (Homo sapiens) (UniProt Q9UM73); details: at 10 µM
[2] = target: T1, Activin receptor type-1B (Homo sapiens) (UniProt P36896); details: at 1 µM
T1 sequence (whole entry): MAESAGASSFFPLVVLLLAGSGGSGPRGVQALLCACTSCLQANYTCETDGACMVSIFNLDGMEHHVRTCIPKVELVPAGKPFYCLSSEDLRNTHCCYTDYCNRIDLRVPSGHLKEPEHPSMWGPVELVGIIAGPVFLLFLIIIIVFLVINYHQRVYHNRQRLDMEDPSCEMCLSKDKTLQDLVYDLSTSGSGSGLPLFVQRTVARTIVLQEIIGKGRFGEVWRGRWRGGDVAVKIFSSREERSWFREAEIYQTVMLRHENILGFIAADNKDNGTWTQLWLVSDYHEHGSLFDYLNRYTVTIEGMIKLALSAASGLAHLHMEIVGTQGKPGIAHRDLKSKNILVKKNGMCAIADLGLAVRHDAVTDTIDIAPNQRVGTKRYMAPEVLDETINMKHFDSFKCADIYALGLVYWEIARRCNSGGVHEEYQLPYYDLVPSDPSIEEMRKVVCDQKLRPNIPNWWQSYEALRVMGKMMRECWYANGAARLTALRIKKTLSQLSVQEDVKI

[3] = target: T1, Activin receptor type-1B (Homo sapiens); details: at 10 µM
[4] = target: T2, AMP-activated protein kinase (AMPK) alpha-1/beta-1/gamma-1 (Homo sapiens) (UniProt P54619+Q9Y478+Q13131); details: at 1 µM
[5] = target: T2, AMP-activated protein kinase (AMPK) alpha-1/beta-1/gamma-1 (Homo sapiens); details: at 10 µM
[6] = target: T3, AMP-activated protein kinase, AMPK (Homo sapiens) (UniProt P54646+O43741+P54619+Q9UGJ0+Q9Y478+Q13131+Q9UGI9); details: at 1 µM
[7] = target: T3, AMP-activated protein kinase, AMPK (Homo sapiens); details: at 10 µM
[8] = target: T4, NUAK family SNF1-like kinase 1 (Homo sapiens) (UniProt O60285); details: at 1 µM
T4 sequence (whole entry): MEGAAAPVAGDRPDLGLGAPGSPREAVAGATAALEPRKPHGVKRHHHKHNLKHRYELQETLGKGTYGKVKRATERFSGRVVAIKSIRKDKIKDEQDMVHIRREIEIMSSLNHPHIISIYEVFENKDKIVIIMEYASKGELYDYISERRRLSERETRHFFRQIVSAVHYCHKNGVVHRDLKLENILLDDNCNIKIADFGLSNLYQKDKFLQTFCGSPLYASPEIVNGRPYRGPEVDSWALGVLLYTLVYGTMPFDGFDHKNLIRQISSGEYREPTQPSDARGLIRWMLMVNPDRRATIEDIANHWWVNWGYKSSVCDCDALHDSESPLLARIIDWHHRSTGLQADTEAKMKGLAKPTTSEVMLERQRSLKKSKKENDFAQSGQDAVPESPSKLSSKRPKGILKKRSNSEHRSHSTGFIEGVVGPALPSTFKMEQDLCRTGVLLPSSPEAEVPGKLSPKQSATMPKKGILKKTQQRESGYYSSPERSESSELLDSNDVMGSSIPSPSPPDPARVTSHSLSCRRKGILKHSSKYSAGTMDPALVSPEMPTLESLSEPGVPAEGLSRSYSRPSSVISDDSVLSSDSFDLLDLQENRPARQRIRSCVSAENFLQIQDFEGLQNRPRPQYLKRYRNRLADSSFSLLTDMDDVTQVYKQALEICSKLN

[9] = target: T4, NUAK family SNF1-like kinase 1 (Homo sapiens); details: at 10 µM
[10] = target: T5, Mitogen-activated protein kinase kinase kinase 5 (Homo sapiens) (UniProt Q99683); details: at 1 µM
T5 sequence (whole entry): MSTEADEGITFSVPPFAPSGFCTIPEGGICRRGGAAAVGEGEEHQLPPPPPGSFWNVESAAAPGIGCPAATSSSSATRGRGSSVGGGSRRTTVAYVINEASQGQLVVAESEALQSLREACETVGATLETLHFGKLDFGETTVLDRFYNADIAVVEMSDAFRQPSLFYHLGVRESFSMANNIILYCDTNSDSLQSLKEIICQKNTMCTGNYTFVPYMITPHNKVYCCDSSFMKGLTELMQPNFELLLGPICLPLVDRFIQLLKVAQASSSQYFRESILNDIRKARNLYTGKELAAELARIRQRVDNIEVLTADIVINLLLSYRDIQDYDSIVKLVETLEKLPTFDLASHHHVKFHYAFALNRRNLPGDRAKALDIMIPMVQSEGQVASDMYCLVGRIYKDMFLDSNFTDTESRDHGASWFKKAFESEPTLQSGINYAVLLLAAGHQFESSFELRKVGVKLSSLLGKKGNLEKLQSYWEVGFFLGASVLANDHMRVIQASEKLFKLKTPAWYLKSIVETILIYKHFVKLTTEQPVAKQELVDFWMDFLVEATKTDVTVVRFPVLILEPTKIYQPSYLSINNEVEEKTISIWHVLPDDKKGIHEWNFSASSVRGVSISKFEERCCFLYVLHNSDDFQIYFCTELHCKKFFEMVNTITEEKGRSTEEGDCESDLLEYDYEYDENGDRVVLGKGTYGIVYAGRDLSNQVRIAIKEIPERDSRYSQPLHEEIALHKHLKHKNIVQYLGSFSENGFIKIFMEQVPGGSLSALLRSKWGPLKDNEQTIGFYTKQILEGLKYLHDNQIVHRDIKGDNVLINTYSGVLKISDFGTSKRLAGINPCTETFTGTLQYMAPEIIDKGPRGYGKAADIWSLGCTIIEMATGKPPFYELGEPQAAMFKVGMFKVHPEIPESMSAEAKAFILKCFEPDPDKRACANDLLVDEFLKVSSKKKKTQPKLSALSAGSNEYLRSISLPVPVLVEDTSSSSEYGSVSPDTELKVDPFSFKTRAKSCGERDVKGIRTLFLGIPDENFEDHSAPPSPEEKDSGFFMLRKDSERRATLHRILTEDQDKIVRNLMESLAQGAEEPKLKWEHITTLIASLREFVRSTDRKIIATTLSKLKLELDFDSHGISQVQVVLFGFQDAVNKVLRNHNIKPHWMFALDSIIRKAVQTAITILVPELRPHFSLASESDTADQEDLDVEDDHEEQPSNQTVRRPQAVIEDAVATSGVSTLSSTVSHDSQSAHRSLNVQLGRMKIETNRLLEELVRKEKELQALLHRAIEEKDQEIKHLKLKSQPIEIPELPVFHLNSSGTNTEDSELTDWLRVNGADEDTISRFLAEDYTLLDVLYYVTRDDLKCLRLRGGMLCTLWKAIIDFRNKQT

Sequence of ALK tyrosine kinase receptor (Homo sapiens) (Q9UM73 19-1620 limits assumed): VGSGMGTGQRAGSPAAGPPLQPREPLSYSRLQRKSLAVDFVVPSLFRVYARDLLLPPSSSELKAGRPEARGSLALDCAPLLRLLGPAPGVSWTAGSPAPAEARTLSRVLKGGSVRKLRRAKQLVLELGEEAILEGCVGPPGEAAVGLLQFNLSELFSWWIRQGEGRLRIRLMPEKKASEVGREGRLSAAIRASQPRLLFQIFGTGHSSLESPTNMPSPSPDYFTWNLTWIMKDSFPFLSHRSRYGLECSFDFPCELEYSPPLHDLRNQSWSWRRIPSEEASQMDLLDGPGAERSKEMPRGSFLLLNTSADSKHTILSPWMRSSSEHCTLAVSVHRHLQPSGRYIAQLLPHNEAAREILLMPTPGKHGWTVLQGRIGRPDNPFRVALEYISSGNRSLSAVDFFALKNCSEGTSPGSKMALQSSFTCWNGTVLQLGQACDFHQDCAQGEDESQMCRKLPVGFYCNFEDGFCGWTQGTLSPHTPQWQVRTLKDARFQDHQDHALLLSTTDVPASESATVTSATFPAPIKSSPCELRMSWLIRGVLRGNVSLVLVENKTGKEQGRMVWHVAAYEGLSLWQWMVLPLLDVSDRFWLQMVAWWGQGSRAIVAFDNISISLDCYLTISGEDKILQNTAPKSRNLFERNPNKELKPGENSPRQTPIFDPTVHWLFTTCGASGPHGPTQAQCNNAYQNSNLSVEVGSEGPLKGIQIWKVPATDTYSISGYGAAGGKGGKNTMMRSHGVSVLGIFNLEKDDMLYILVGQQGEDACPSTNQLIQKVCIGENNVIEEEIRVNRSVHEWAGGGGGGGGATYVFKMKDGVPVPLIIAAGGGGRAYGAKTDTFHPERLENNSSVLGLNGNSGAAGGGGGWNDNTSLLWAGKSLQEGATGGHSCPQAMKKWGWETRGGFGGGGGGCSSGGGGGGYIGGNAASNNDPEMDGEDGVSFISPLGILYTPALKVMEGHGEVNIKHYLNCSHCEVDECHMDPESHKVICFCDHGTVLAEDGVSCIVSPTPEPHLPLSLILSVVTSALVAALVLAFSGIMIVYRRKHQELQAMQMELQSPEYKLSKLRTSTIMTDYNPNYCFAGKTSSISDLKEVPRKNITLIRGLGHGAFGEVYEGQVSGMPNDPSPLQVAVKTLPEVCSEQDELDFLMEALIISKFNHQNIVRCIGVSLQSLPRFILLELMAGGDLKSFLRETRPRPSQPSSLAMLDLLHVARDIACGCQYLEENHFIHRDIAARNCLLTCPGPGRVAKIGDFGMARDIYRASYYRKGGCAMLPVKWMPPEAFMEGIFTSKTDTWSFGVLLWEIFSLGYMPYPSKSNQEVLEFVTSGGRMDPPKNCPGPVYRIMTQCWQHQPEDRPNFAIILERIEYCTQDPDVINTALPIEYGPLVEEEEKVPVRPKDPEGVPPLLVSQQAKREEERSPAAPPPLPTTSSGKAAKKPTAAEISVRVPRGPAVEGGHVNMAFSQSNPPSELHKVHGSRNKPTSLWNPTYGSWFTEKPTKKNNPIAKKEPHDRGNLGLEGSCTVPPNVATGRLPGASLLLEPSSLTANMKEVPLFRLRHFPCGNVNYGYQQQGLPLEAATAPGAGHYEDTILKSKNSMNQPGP
T2 sequence (P54619 whole entry): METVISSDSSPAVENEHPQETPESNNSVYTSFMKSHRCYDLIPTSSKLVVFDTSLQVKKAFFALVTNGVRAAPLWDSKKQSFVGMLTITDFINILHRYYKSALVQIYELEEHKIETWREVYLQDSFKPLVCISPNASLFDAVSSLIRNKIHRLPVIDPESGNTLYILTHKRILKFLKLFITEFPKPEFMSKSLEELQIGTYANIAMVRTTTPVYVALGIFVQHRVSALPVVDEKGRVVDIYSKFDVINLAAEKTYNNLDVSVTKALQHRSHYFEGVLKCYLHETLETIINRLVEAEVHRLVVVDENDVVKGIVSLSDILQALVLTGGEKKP
T2 sequence (Q13131 whole entry partner): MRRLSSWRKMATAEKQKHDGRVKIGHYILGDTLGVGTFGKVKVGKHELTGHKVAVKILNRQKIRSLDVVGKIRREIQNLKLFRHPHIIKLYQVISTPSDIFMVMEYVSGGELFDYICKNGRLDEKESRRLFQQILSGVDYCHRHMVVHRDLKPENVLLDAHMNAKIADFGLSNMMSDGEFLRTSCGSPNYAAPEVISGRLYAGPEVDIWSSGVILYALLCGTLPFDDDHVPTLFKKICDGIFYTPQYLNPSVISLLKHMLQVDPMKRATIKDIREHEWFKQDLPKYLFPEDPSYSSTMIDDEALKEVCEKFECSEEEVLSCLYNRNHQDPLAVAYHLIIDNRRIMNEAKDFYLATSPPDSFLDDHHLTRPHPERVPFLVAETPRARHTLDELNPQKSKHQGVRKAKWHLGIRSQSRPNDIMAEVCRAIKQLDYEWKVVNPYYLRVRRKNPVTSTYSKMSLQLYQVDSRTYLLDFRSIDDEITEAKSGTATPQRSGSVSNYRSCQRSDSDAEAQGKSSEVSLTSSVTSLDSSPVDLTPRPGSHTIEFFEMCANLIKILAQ
T2 sequence (Q9Y478 2-270 partner limits assumed): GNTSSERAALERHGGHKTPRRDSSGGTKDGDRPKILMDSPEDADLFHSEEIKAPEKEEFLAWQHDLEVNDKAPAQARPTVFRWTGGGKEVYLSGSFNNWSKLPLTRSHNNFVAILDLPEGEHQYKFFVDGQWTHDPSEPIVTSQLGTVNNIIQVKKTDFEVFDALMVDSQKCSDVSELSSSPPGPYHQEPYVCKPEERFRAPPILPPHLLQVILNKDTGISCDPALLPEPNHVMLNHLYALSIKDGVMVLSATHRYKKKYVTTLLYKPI

Nc1cccc(-c2cc3c(Oc4cccc(O)c4)ncnc3[nH]2)c1
residual activity [1]: 8%
residual activity [2]: 72%
residual activity [3]: 36%
residual activity [4]: 53%
residual activity [5]: 13%
residual activity [6]: 54%
residual activity [7]: 15%
residual activity [8]: 31%
residual activity [9]: 7%
residual activity [10]: 96%

Nc1n[nH]c2nnc(-c3c(-c4ccccc4)nn4ccccc34)cc12
residual activity [1]: 93%
residual activity [2]: 111%
residual activity [3]: 86%
residual activity [4]: 90%
residual activity [5]: 82%
residual activity [6]: 92%
residual activity [7]: 98%
residual activity [8]: 105%
residual activity [9]: 79%
residual activity [10]: 96%

O=C1Nc2cc(Br)ccc2/C1=C1/Nc2ccccc2/C1=N\O
residual activity [1]: 10%
residual activity [2]: 109%
residual activity [3]: 96%
residual activity [4]: 2%
residual activity [5]: 10%
residual activity [6]: 1%
residual activity [7]: 10%
residual activity [8]: 11%
residual activity [9]: 18%
residual activity [10]: 91%

CC(=O)O/N=C1\C(=C2\C(=O)Nc3cc(Br)ccc32)Nc2ccccc21
residual activity [1]: 40%
residual activity [2]: 100%
residual activity [3]: 119%
residual activity [4]: 60%
residual activity [5]: 9%
residual activity [6]: 46%
residual activity [7]: 11%
residual activity [8]: 56%
residual activity [9]: 19%
residual activity [10]: 92%

Cc1ccc(S(=O)(=O)/C=C/C#N)cc1
residual activity [1]: 93%
residual activity [2]: 103%
residual activity [3]: 106%
residual activity [4]: 89%
residual activity [5]: 89%
residual activity [6]: 87%
residual activity [7]: 86%
residual activity [8]: 109%
residual activity [9]: 94%
residual activity [10]: 111%

Oc1ccc(Nc2nc(-c3ccc(Cl)cc3)cs2)cc1
residual activity [1]: 62%
residual activity [2]: 104%
residual activity [3]: 110%
residual activity [4]: 105%
residual activity [5]: 90%
residual activity [6]: 119%
residual activity [7]: 100%
residual activity [8]: 107%
residual activity [9]: 84%
residual activity [10]: 96%

Cn1nc2c3c(cccc31)C(=O)c1ccccc1-2
residual activity [1]: 45%
residual activity [2]: 104%
residual activity [3]: 109%
residual activity [4]: 91%
residual activity [5]: 73%
residual activity [6]: 81%
residual activity [7]: 85%
residual activity [8]: 57%
residual activity [9]: 31%
residual activity [10]: 71%

O=C1NC(=O)c2cc(Nc3ccc(F)cc3)c(Nc3ccc(F)cc3)cc21
residual activity [1]: 42%
residual activity [2]: 129%
residual activity [3]: 88%
residual activity [4]: 93%
residual activity [5]: 73%
residual activity [6]: 92%
residual activity [7]: 66%
residual activity [8]: 101%
residual activity [9]: 75%
residual activity [10]: 110%

c1ccc(-c2n[nH]cc2-c2ccnc3ccccc23)nc1
residual activity [1]: 105%
residual activity [2]: -3%
residual activity [3]: -4%
residual activity [4]: 86%
residual activity [5]: 76%
residual activity [6]: 101%
residual activity [7]: 81%
residual activity [8]: 99%
residual activity [9]: 90%
residual activity [10]: 98%

O=C(Nc1cccc(Nc2cc(Nc3cccc(C(F)(F)F)c3)ncn2)c1)C1CC1
residual activity [1]: 22%
residual activity [2]: 126%
residual activity [3]: 124%
residual activity [4]: 97%
residual activity [5]: 73%
residual activity [6]: 103%
residual activity [7]: 74%
residual activity [8]: 90%
residual activity [9]: 127%
residual activity [10]: 104%

O=C1NC(=O)/C(=C\c2ccc3nccnc3c2)S1
residual activity [1]: 46%
residual activity [2]: 115%
residual activity [3]: 93%
residual activity [4]: 94%
residual activity [5]: 45%
residual activity [6]: 108%
residual activity [7]: 56%
residual activity [8]: 90%
residual activity [9]: 81%
residual activity [10]: 78%

O=C(Nc1cccc(Nc2nccc(Nc3cccc(C(F)(F)F)c3)n2)c1)C1CC1
residual activity [1]: 48%
residual activity [2]: 106%
residual activity [3]: 69%
residual activity [4]: 96%
residual activity [5]: 81%
residual activity [6]: 88%
residual activity [7]: 83%
residual activity [8]: 26%
residual activity [9]: 41%
residual activity [10]: 89%

N#CCCc1ccc2c(c1)-c1[nH]c3ccc([N+](=O)[O-])cc3c1CC(=O)N2
residual activity [1]: 45%
residual activity [2]: 67%
residual activity [3]: 23%
residual activity [4]: 57%
residual activity [5]: 29%
residual activity [6]: 27%
residual activity [7]: 17%
residual activity [8]: 10%
residual activity [9]: 8%

CC[n+]1c(/C=C/N(C)c2ccccc2)n(-c2ccccc2)c2ccc(-c3nc4ccccc4s3)cc21
residual activity [1]: 69%
residual activity [2]: 122%
residual activity [3]: 87%
residual activity [4]: 97%
residual activity [5]: 75%
residual activity [6]: 116%
residual activity [7]: 91%
residual activity [8]: 121%
residual activity [9]: 89%
residual activity [10]: 106%

CO[C@@H]1[C@H](N(C)C(=O)c2ccccc2)C[C@H]2O[C@]1(C)n1c3ccccc3c3c4c(c5c6ccccc6n2c5c31)C(=O)NC4
residual activity [1]: 33%
residual activity [2]: 128%
residual activity [3]: 102%
residual activity [4]: 10%
residual activity [5]: 6%
residual activity [6]: 1%
residual activity [7]: 4%
residual activity [8]: 7%
residual activity [9]: 7%
residual activity [10]: 96%

c1ccc(-c2n[nH]c3c2oc2ccccc23)cc1
residual activity [1]: 32%
residual activity [2]: 134%
residual activity [3]: 99%
residual activity [4]: 89%
residual activity [5]: 49%
residual activity [6]: 91%
residual activity [7]: 47%
residual activity [8]: 89%
residual activity [9]: 65%
residual activity [10]: 95%

C[C@@H](N)[C@H]1CC[C@H](C(=O)Nc2ccncc2)CC1
residual activity [1]: 126%
residual activity [2]: 82%
residual activity [3]: 63%
residual activity [4]: 98%
residual activity [5]: 93%
residual activity [6]: 104%
residual activity [7]: 83%
residual activity [8]: 101%
residual activity [9]: 91%
residual activity [10]: 101%
